Screening data from PubChem BioAssay.
FEN1 inh = qHTS Assay for the Inhibitors of Human Flap endonuclease 1 (FEN1); P39748; Recombinant FEN1 flap cleavage, fluorescence, 15 min; Potency, µM (highest dose often 114 µM), actives largely listed as inhibitors; 390,000 tested, 0.35% active; AID 588795, 2011; note: nearly all actives have a fitted effect of over 65% in size
Target sequence (P39748 whole entry, looked up): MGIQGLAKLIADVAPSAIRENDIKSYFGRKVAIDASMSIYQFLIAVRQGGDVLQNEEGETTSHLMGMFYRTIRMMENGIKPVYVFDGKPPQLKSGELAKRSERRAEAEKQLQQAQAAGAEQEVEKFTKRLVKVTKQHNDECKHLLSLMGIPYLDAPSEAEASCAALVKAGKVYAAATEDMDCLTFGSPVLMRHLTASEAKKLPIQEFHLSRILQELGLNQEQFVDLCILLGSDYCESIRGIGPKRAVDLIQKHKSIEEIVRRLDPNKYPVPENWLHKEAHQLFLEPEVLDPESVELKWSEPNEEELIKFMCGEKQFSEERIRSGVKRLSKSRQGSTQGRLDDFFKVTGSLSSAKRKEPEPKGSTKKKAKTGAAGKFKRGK
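Quantitative HTS format: each compound was titrated, incubated with 10 nM nuclease for 15 min at room temperature, then challenged with flap substrate at 50 nM final. Signal change over 15 min gave concentration–effect curves.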
RECQ1 inh-1 = qHTS Assay for Inhibitors of RecQ-Like Dna Helicase 1 (RECQ1) | RECQ1 DNA unwinding, red fluorescence kinetic read | Potency, µM (doses to about 57.3 µM), actives largely listed as inhibitors | 240,000 tested, 0.54% active; note: nearly all actives have a fitted effect of over 30% in size
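RECQ1T1 50 nM; forked duplex (20 bp + 30-nt ss tails) 200 nM, ATP 2 mM final; pH 8.0, 2 mM MgCl2, 2.5 ug/ml poly(dI-dC); 15 min compound preincubation; discontinuous kinetic read over 2 h at RT.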
PGK inhibitor = qHTS Assay to Find Inhibitors of Phosphoglycerate Kinase | Phosphoglycerate kinase, glycosomal (Trypanosoma brucei brucei), P07378 | PGK/GAPDH coupled, Kinase-Glo luminescence, 60 min | Potency, µM (series often up to 57.5 µM), most hits filed as inhibitors | 380,000 tested, 0.043% active | AID 602233, 2012; note: nearly all actives have a fitted effect of over 60% in size
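Luminescent ATP detection (Kinase-Glo Plus) follows a 60-minute room-temperature incubation, with wells lacking PGK as controls. Buffer: 100 mM TEA (pH 7.6), 5 mM MgCl2, 0.01% Tween-20. Coupling enzyme GAPDH (100 nM final) supplies unstable 1,3-BPG in-well.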
BLM inh = qHTS Assay for Inhibitors of Bloom's syndrome helicase (BLM). RecQ-like DNA helicase BLM (Homo sapiens), P54132. recombinant BLM DNA unwinding, fluorescence dequenching. Potency, µM (series often up to 56.1 µM), actives largely listed as inhibitors. 350,000 tested, 0.2% active. AID 2528, 2010; note: nearly all actives have a fitted effect of over 35% in size
APE1 inh = qHTS Assay for Inhibitors of the Human Apurinic/apyrimidinic Endonuclease 1 (APE1); Potency, µM (titrated, usually from 65.8 µM), usual class: inhibitors; AID 2517, 2012; 350,000 tested, 0.35% active; recombinant APE1, TAMRA/BHQ-2 abasic DNA cleavage fluorescence; note: nearly all actives have a fitted effect of over 55% in size
Target sequence (P27695 whole entry, looked up): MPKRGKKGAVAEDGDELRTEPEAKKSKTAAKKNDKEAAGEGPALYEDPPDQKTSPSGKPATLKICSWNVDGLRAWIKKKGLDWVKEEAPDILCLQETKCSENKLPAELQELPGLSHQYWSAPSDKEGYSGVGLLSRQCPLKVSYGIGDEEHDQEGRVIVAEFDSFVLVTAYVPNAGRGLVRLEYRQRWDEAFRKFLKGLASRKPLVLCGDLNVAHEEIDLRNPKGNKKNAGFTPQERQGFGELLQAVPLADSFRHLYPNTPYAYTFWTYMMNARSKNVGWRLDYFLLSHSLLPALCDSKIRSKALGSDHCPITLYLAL
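Substrate: short duplex with […] THF abasic site, 5'-TAMRA and 3'-BHQ-2, 50 nM final. APE1 at 0.75 nM, preincubated 15 min RT with compound. Fluorescence increase from first to third read measured activity.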
GLS inh = qHTS for Inhibitors of Glutaminase (GLS) | GLS enzymatic activity, qHTS titration | 410,000 tested, 0.21% active | Glutaminase kidney isoform, mitochondrial (Homo sapiens), O94925 | AID 624170, 2012 | Potency, µM (doses to about 45.5 µM), most hits filed as inhibitors
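Coupled fluorescence readout: glutamate oxidase/HRP/Amplex Red detect glutamate formed by hKGA from L-glutamine (1 mM solution added). Buffer 45 mM KH2PO4 pH 8.2, 0.02% Tween-20; reads at t0 and 30 min RT.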
RECQ1 conf = Confirmation qHTS Assay for Inhibitors of RecQ-Like Dna Helicase 1 (RECQ1). shares compounds with RECQ1 inh-1. RECQ1 helicase DNA unwinding, fluorescence. Potency, µM (doses to about 229 µM), actives largely listed as inhibitors. 610 tested, 28% active; note: nearly all actives have a fitted effect of over 45% in size
ADP FP counter = Counterscreen for RECQ1 Inhibitors: ADP Fluorescence Polarization Displacement Assay; shares compounds with RECQ1 inh-1; ADP fluorescence polarization displacement counterscreen; Potency, µM (doses to about 228 µM), usual class: inhibitors; 530 tested, 27% active; AID 2711, 2010; note: nearly all actives have a fitted effect of over 45% in size
RECQ1 inh-2 = Confirmation qHTS Assay for Inhibitors of RecQ-Like Dna Helicase 1 (RECQ1) - Round 2 Cherry Picks | shares compounds with RECQ1 inh-1 | recombinant RECQ1 DNA unwinding, red fluorescence | Potency, µM (top dose mostly 119 µM), most hits filed as inhibitors | 1,100 tested, 15% active; note: nearly all actives have a fitted effect of over 50% in size
A number is an active result; – = inactive; ? = inconclusive; · = no result shown; [ ] = another dose, or the depositor's remark. This is a sample that favours compounds with a hit; in the whole collection about 0.86% have one here. Calls come from the whole dose curve; as a rule, active = well fitted curve in the direction sought with a large enough effect; inconclusive = small, poorly fitted or top-dose-only effect, or another doubt; inactive = no such curve, though single readings can be large; an effect the other way counts as inactive or inconclusive.

SMILES | FEN1 inh | RECQ1 inh-1 | PGK inhibitor | BLM inh | APE1 inh | GLS inh | RECQ1 inh-2 | others
CN(CCCS(=O)(=O)[O-])c1ccc(/C=C/c2ccc3ccccc3[n+]2C)cc1 | – | · | · | – | – | – | ·
O=C(NCc1ccco1)c1cccs1 | – | – | – | – | – | – | ·
COc1ccc(N=c2ssnc2Cl)cc1 | – | – | – | – | – | – | ·
O=c1nc(/C=C/c2cccn2-c2ccc([N+](=O)[O-])cc2)cc(C(F)(F)F)[nH]1 | – | 35µM | – | – | – | – | ?
COc1cc2c(-c3ccccc3Cl)nc3c(c(C)nn3-c3ccccc3)c2cc1OC | – | · | – | – | · | – | ·
Cc1ccc(/C=C/C(=O)c2nc3ccccc3[nH]2)cc1 | – | 10µM | – | – | – | – | – | RECQ1 conf=–;ADP FP counter=–
CN(C)c1ccc(C2C3=C(CCCC3=O)OC3=C2C(=O)CCC3)cc1 | – | ? | – | – | – | – | –
CCN(C(=O)c1sc2nc3n(c(=O)c2c1C)CCCC3)c1ccccc1F | – | · | – | – | · | – | ·
CC1=C(c2ccc(NN=C(C#N)C#N)cc2)NNC(=O)C1 | · | · | · | – | · | – | ·
COc1ccc(N2CCN(C(=O)c3ccc4c(=O)n(CCc5ccc(OC)c(OC)c5)c(=O)[nH]c4c3)CC2)cc1 | – | – | – | – | – | – | · | RECQ1 conf=–;ADP FP counter=?
COC(=O)[C@H](CC(C)C)NS(=O)(=O)NC(=O)OC(C)(C)C | – | · | · | · | · | · | ·
COc1cccc2c1C(=O)c1c(O)c3c(c(O)c1C2=O)C[C@@](O)(C(=O)CO)C[C@@H]3OC1C[C@@H](N)[C@H](O)[C@H](C)O1 (stereo partly specified) | · | 16µM | · | 28µM | 10µM | · | · | ADP FP counter=0.4µM
COC(=O)N1CCC2(CC1)CN(c1cccc(-c3ccccc3)c1)C2 | · | – | · | – | – | · | ·
CCc1ccc(-n2c(SCC(=O)N3Cc4ccccc4CC3C(=O)O)nnc2-c2ccncc2)cc1 (stereo unspecified) | – | – | – | – | – | – | · | RECQ1 conf=–;ADP FP counter=–
CCn1cc(C(=O)OCC(=O)Nc2c(C)n(C)n(-c3ccccc3)c2=O)c(=O)c2ccc(C)nc21 | – | – | – | – | – | · | · | RECQ1 conf=–;ADP FP counter=?
COc1ccc(C2=Nn3c(nnc3-c3ccccc3C(F)(F)F)SC2)cc1OC1CCCC1 | · | · | · | · | – | · | ·
O=S(=O)(c1ccccc1)n1c(C(O)c2ccccn2)cc2ccccc21 (stereo unspecified) | – | ? | – | – | – | – | –
COCCN1C=C(C(=O)OC)C(c2ccc3c(c2)OCO3)C(C(=O)OC)=C1 | – | – | – | – | – | – | ·
COc1ccc2nc(-c3ccco3)c(-c3ccco3)nc2c1 | ? | ? | – | 13µM | 8.9µM | – | –
COc1cc2nc(Cl)nc(NC3CCN(Cc4ccccc4)CC3)c2cc1OC | – | · | · | · | · | · | ·
COC(=O)COc1ccc(C2Nc3c(Cl)ccc(C(=O)O)c3C3C=CCC32)cc1 (stereo unspecified) | ? | 28µM | – | – | ? | ? | ?
COc1ccc(/C=N/NC(=O)CCN2CCN(c3ccccc3)CC2)c(OC)c1OC | – | – | – | – | – | – | ·
CCOC(=O)SC1=N/C(=C\c2ccc(N(C)C)cc2)C(=O)S1 | – | – | – | – | – | – | ·
Cn1c(=S)[nH]c2cc(C(=O)N3CCN(Cc4cccs4)CC3)ccc2c1=O | – | · | · | · | · | · | ·
N#C/C(=C\c1ccc(C(=O)O)cc1)c1nc2sc3c(c2c(=O)[nH]1)CCCC3 | ? | 25µM | ? | ? | ? | ? | ?
SMILES | FEN1 inh | RECQ1 inh-1 | PGK inhibitor | BLM inh | APE1 inh | GLS inh | RECQ1 inh-2 | others
CCc1nnc(NS(=O)(=O)c2ccc(NC(=S)NC(=O)/C=C/c3ccc(C(C)C)cc3)cc2)s1 | ? | ? | · | – | – | – | ?
Nc1nc(N)c(S(=O)(=O)c2ccccc2)c(Nc2ccc(F)cc2)n1 | – | · | – | – | · | – | ·
c1ccc(N2CCN(c3nc(-c4cccs4)nc4ccccc34)CC2)cc1 | – | – | – | – | ? | – | ·
Cc1cc(C)c(Nc2cc(S(=O)(=O)O)c(N)c3c2C(=O)c2ccccc2C3=O)c(C)c1 | 56µM | ? | ? | – | ? | – | 32µM
Cc1ccc(S(=O)(=O)N(C)C)cc1NC(=O)COC(=O)Cc1n[nH]c(=O)c2ccccc12 | – | · | – | – | – | – | ·
COc1ccc(-n2cccc2/C=C2\C(=N)N3N=C(c4ccco4)SC3=NC2=O)cc1 | ? | ? | ? | 13µM | 10µM | – | 7.1µM
O=C(/C=C/c1ccco1)Nc1ccc(C(=O)N2CCOCC2)cc1 | – | ? | – | – | – | – | –
CC(=Nc1ccccc1N)c1c(C)cc(=O)n(O)c1O | · | – | · | – | ? | · | ·
S=C(NCCSCc1c(Cl)cccc1Cl)Nc1ccccc1 | ? | 13µM | – | – | – | – | · | RECQ1 conf=–;ADP FP counter=–
O=C1c2ccccc2C(=O)c2c(NCCCN(CCO)CCO)cccc21 | 20µM | 20µM | – | 16µM | ? | – | 18µM
N#C[C@H]1C[C@H]2C[C@@H]2N1C(=O)[C@@H](N)C12CC3CC(CC(O)(C3)C1)C2 | · | · | · | · | · | – | ·
Oc1ccc(N2CCN(c3nc(-c4cccs4)nc4ccccc34)CC2)cc1 | ? | ? | – | – | – | ? | ?
